hNpr1 antagonist: blocks ANP-stimulated signaling of human Npr1 receptor; Potency, µM (highest dose often 46.3 µM), for inactives: at the highest dose activity change, negative = inhibition, actives largely listed as inhibitors; HEK293 hNpr1 GloSensor cGMP, ANP-stimulated luminescence; 76,000 compounds, 1.6% hits; calls by dose curve; also: nearly all actives have a fitted effect of over 60% in size
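HEK293 cells stably expressing human Npr1 and cGMP GloSensor pGS-40F, loaded 2 h with 2% GloSensor reagent, given compound 30 min at room temperature. Luminescence read before and 20 min after 0.1 nM hNppA.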
HEK cytotox: HEK 293 cell cytotoxicity; HEK 293 viability, ATP luminescence (CellTiter-Glo), 48-72 h; Potency, µM (doses to about 115 µM), inactives show at the highest dose activity change, negative = cytotoxicity, usual class: inhibitors; 94,000 compounds, 6.6% hits; AID 1345083; also: nearly all actives have a fitted effect of over 60% in size
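Pintool-delivered compounds were incubated with HEK 293 cells (250 cells/well) at 37 degree Celsius for 48 or 72 hr. ATP-dependent luminescence (CellTiter-Glo) then reported remaining viable cells.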
FLuc inh: inhibitors of firefly (Photinus pyralis) luciferase. P08659. AID 1347043. 76,000 compounds, 2.5% hits. Potency, µM (titrated, usually from 115 µM), hits mostly inhibitors. purified P. pyralis luciferase, luminescence, biochemical; also: nearly all actives have a fitted effect of over 65% in size
Target sequence (P08659 whole entry, looked up): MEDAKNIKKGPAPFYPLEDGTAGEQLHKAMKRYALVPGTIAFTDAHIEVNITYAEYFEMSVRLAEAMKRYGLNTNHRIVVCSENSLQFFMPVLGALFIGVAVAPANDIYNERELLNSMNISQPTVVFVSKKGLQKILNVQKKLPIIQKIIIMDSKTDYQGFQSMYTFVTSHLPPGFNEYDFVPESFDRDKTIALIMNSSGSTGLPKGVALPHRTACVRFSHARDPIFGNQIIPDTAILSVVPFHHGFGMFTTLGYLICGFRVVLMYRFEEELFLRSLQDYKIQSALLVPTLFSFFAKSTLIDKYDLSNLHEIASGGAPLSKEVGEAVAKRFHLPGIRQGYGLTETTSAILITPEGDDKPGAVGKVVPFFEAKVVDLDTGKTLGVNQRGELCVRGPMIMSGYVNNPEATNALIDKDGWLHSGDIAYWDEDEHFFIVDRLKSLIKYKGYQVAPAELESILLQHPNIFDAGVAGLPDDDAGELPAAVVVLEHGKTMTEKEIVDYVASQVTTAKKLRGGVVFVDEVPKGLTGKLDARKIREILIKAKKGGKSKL
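Biochemical qHTS: compound (6-point titration) added to 10uM D-luciferin plus 10uM ATP in Tris acetate pH 7.5 buffer with Mg, Tween-20 and BSA, then purified enzyme at 10nM; light output imaged.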
GPT2 inhibitor: inhibitors of human GPT2 alanine aminotransferase; Q8TD30; Recombinant GPT2, coupled pyruvate oxidase/HRP Amplex Red fluorescence; Potency, µM (titrated, usually from 57.7 µM), without a hit: at the highest dose activity change, negative = inhibition, hits mostly inhibitors; 100,000 compounds, 0.25% hits; AID 1671188; also: nearly all actives have a fitted effect of over 60% in size
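Recombinant GPT2 (10ng/uL) with 250uM a-KG and 2mM L-alanine, 30 min at room temperature, in HEPES pH 7.5 buffer. Pyruvate detected by pyruvate oxidase/HRP/Amplex Red fluorescence after 30 min in the dark; AOA (50uM) as positive control.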
NIH3T3 tox: kills NIH 3T3 cells; NIH 3T3 viability, CellTiter-Glo ATP luminescence, 48-72 h; Potency, µM (top dose mostly 96.7 µM), inactives show at the top dose activity change, negative = cytotoxicity, most hits filed as inhibitors; 94,000 compounds, 4.3% hits; AID 1345082; also: nearly all actives have a fitted effect of over 55% in size
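Cells were seeded at 400 per well, treated with pin-transferred compound, and kept 48 or 72 hr at 37 °C before CellTiter-Glo addition and luminescence imaging of cellular ATP.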
* marks the source's active call; other numbers are inactive results; i = inactive; ? = inconclusive; . = no result shown; [ ] = dose if it differs, or a comment. The list is not random: actives were taken first. Their share in the collection is about 10%. Unless noted, calls follow the shape of the dose curve; as a rule, active = well fitted curve in the direction sought with a large enough effect; inconclusive = small, poorly fitted or top-dose-only effect, or another doubt; inactive = no such curve, though single readings can be large; an effect the other way counts as inactive or inconclusive. % is scaled to controls: 0 for no effect and ±100 for the full control effect; potency is read from the fitted curve at half-maximal effect.

SMILES | hNpr1 antagonist | HEK cytotox | FLuc inh | GPT2 inhibitor | NIH3T3 tox
O=C(c1ccc(Cl)s1)N1CCCC2(C1)Nc1cccnc1NC2=NC1CCCC1 (centres undefined) | ? | ? | i | -9.8% | ?
CO[C@H]1CN(C2CCN(C(=O)CN3CCCC3=O)CC2)[C@H]1c1cccnc1 | . | 0.3% | . | i | -19.6%
COc1ccccc1CC(=O)Nc1ccc2c(N3CCCCC3)ncnc2c1 | ? | 25.1µM* | i | -3.1% | ?
O=C(NCc1ccccn1)C1c2ccccc2C(=O)N(C2CCCC2)C12CCCCC2 (centres undefined) | -9.9% | ? | i | i | ?
Cn1nccc1-c1ncc2c(n1)OCCN(Cc1ccccc1)C2=O | ? | ? | i | i | -25.2%[138 µM]
C[S+](=O)([O-])CCn1ncc2cc(OCc3cccc(-c4cncnc4)c3)ccc21 | -18.9%[70.6 µM] | ? | 35.5µM* | -7.7%[88.5 µM] | ?
Cc1nn(-c2ccccc2)c2c1C(C(C)C)N(C1CN(C(=O)Cc3ccccc3)C1)C2=O (centres undefined) | . | 50.1µM* | . | . | ?
CN(C)c1cccc(C(=O)N2CCC(n3cc(-c4nc(-c5ccccc5)no4)nn3)C2)c1 (centres undefined) | ? | 28.2µM* | 31.6µM* | i | ?
O=C(c1ccc(Cl)cc1)N1CCN(c2ccc3nnc(-c4ccccc4)n3n2)CC1 | . | ? | . | . | 44.7µM*
O=C(Cn1ccn2nc(-c3ccc(F)cc3)c(CO)c2c1=O)N1CCCCCC1 | -0.7% | -11.4% | i | -25.2% | -10.6%
COc1ccccc1C(O)c1nc(Nc2ccc(C(C)C)cc2)n[nH]1 (centres undefined) | -11.0%[70.6 µM] | 100µM* | i | -24.2%[88.5 µM] | ?
C=CCn1cc2c3c(cccc31)[C@H](CC(C)C)N[C@H](C(=O)NCCN1CCOCC1)C2 | -1.0%[70.6 µM] | 89.1µM* | i | i | ?
CCC(=O)N1CCc2c(C(=O)NCc3ccncc3)cccc21 | 2.6% | 4.4% | i | -0.3% | 4.3%
Cc1ccccc1CC(=O)N1CCC(Cc2nc(-c3cnccn3)no2)CC1 | -0.3% | 5.8% | i | -3.0% | -5.4%
CC1(c2noc(-c3ccccn3)n2)CCN(C(=O)CCc2nc3ccc(Cl)cc3[nH]2)CC1 | -15.8% | 50.1µM* | i | 4.2% | ?
COc1ccc(F)cc1S(=O)(=O)N1CCCC(Cn2c(C)nc3cccnc32)C1 (centres undefined) | -20.1% | ? | i | i | ?
CNC(=O)c1cc(C)nc2onc(C3CCCN3C(=O)OC)c12 (centres undefined) | . | -2.9%[172 µM] | . | . | i
O=C(c1ccccc1Cl)N1CCC2(CC1)CC(=O)N(c1ccccc1)c1ccccc1O2 | -5.7% | 79.4µM* | i | -4.7% | ?
O=C(NC1CCCNC1)C1CCN(c2nc(-c3ccccc3)nc3c2CCC3)CC1 (centres undefined) | 1.7% | ? | i | i | 44.7µM*
COc1ccccc1-c1ccc(CN2CCC(NC(=O)Cc3cccc(Cl)c3)C2)cc1 (centres undefined) | . | ? | . | 0.5% | ?
CNC(=O)c1cc(C2CC2)nc2c1c(C1CCCN1C(=O)c1ccc(OC)cc1)nn2C (centres undefined) | . | -3.5% | . | . | -16.0%
NCCC(=O)N1CCCC2(Cc3ccccc3CN2C(=O)c2cccc(Cl)c2)C1 (centres undefined) | . | ? | . | -11.5% | ?
Cc1noc(-c2nc(-c3cccc(Cl)c3)no2)n1 | -3.8% | ? | ? | -15.0% | 1.3%
COc1cccc(-c2ccc(CN3CCCC(NC(=O)c4ccccc4C)C3)cc2)c1 (centres undefined) | . | 22.4µM* | . | i | 39.8µM*
COc1ccc(-c2noc([C@@H]3C[C@H](NCc4ccc(F)cc4)CN3C)n2)cc1 | -5.7%[70.6 µM] | 100µM* | 63.1µM* | 2.9%[88.5 µM] | ?
SMILES | hNpr1 antagonist | HEK cytotox | FLuc inh | GPT2 inhibitor | NIH3T3 tox
Cc1ccc(CN2C(=O)[C@@H]3C[C@@H](O)CN3C3(CN(C(C)C)C3)C2=O)o1 | 3.0%[70.6 µM] | 0.8%[172 µM] | i | -4.3%[88.5 µM] | -0.5%[174 µM]
C[C@@H]1CN(C(=O)Cn2ccc(=O)[nH]c2=O)C[C@@]1(O)C1CCC1 | 0.1% | -11.7% | i | i | -13.5%
CC(C)c1ccc(Nc2n[nH]c(C(O)C3CC3)n2)cc1 (centres undefined) | -17.4%[70.6 µM] | ? | 15.8µM* | i | ?
O=C(Nc1nc2c(s1)CCC2)C1CC(=O)N(c2n[nH]c3cc(Br)ccc23)C1 (centres undefined) | -26.8% | ? | i | i | 17.8µM*
CC1=C[C@@H](CNS(=O)(=O)c2ccc(C#N)cc2)[C@H](C(C)C)C[C@H]1CC(=O)NCc1ccc(C#N)cc1 | -7.3% | ? | i | 2.0% | ?
COc1ccc(-c2[nH]nc3ncc(-c4ccccc4O)nc23)c(C)c1 | -23.1%[70.6 µM] | 28.2µM* | i | -7.9%[88.5 µM] | ?
Cc1cc(=O)n(CC(=O)Nc2ccc(Cl)cc2)c(N2CCC(C)CC2)n1 | -18.9% | 39.8µM* | i | i | ?
O=C(NC1CCN(c2ccc3nnc(C4CC4)n3n2)C1)c1ccc(F)cc1 (centres undefined) | . | -0.8% | . | . | -21.8%
COC(=O)c1ccc2nc(C[C@@H]3C[C@@H](C(C)C)[C@H](CNCc4ccc(OC)cc4O)C=C3C)[nH]c2c1 | -20.2% | 20µM* | i | -9.0% | 25.1µM*
Cn1ncc(N2CCC(CNC(=O)C3=Cc4ccccc4OC=C3)C2)cc1=O (centres undefined) | 0.8% | -38.2% | ? | -10.4% | ?
COc1ccc(C(=O)NC2CCN(c3ccnc4ccnn34)C2)cc1 (centres undefined) | . | 50.1µM* | . | -1.5%[88.5 µM] | ?
COc1ccc(C(=O)N2CCCC2C(=O)N2CCC(N3CCCC3=O)CC2)cc1 (centres undefined) | . | i | . | i | 1.8%
O=C(COc1ccc(F)cc1)N1CC(CNC(=O)N2CCCC2)C2(CCOCC2)C1 (centres undefined) | . | -8.0% | . | i | -17.9%
CC(C)c1nc2c(c(-c3ccc(O)cc3)n1)CN(Cc1ccc(OC(F)(F)F)cc1)CC2 | -0.5% | 22.4µM* | i | i | 22.4µM*
O=C(Nc1ccc2c(c1)CN(Cc1ccccc1F)C(=O)CO2)c1ccc(Cl)cc1 | -26.1% | 39.8µM* | ? | i | ?
COC(=O)[C@@H]1Cc2c([nH]c3ccccc23)[C@H]2C[C@@H](NCc3cccs3)C[C@@H](c3ccc(F)cc3)N21 | -0.2% | ? | i | 0.6% | 79.4µM*
COc1ccc(NC(=O)Cn2c(N3CCc4ccccc4C3)nc(C)cc2=O)cc1Cl | -6.1% | 39.8µM* | i | i | 35.5µM*
OC[C@@H]1CNC[C@H]1C1CCN(Cc2ccc(F)c(Br)c2)CC1 | 7.1% | ? | i | 3.6% | 35.5µM*
CC(=O)N1Cc2ccccc2CC2(CCN(CC3CCOCC3)C2)C1 (centres undefined) | . | ? | . | i | -11.5%
CCOc1ccccc1NC(=O)N[C@H](Cc1ccccc1)C(=O)N1CCOCCNC(=O)CC1 | 1.1% | -17.6% | i | i | -11.4%
